# Compound activity as filed in PubChem BioAssay.
# HTT cytoprotect: qHTS Multiplex Assay to Identify Dual Action Probes in a Cell Model of Huntington: Cytoprotection (ATP) | PC12 HTT-Q103 induced, cytoprotection, ATP luminescence, 40 h | Potency, µM (doses to about 56.4 µM), for the others: cytoprotection (ATP increase), hits mostly activators | 230,000 compounds, 0.14% hits; also: potency is read from the fitted curve at half-maximal effect; % of control where 0% means no effect; nearly all actives have a fitted effect of over 45% in size
#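 Stable PC12 Q103-GFP cells in serum-supplemented, phenol red-free DMEM; induction by tebufenozide at 100 nM final; compound dose series; cell viability quantified luminescently from ATP.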
# PNC inhibitor: High Content Assay for Compounds that inhibit the Assembly of the Perinucleolar Compartment. AID 2417, 2010. activity change (PNC), negative = inhibition, % at 10 µM. 140,000 compounds, 3.1% hits. PC3M PTB-GFP, PNC prevalence imaging, 16 h; stronger effect = lower value;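 active = readout at or below -70, meaning at least 70% loss of cells showing the perinucleolar compartment, a nuclear body marking cancer cells; inconclusive = readout between -30 and a set limit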;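 also: plate controls were DMSO wells for no effect and camptothecin positive control wells for full effect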
#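 Compounds are pinned in duplicate onto adhered PC3M cells stably expressing GFP-tagged PTB and incubated 16 h at 37 C. Cells are then fixed, nuclei stained with Hoechst, and PNC-positive cells counted.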
# HTT aggregate: qHTS Multiplex Assay to Identify Dual Action Probes in a Cell Model of Huntington: Aggregate Formation (GFP). PC12 HttQ103-GFP aggregates, Acumen cytometry, 40 h. Potency, µM (highest dose often 46.1 µM), without a hit: top-dose activity change, negative = inhibition, usual class: inhibitors. 220,000 compounds, 1.1% hits; also: potency is read from the fitted curve at half-maximal effect; % is scaled to controls: 0 for no effect and ±100 for the full control effect; nearly all actives have a fitted effect of over 60% in size
#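 Inducible Q103 Huntingtin exon 1–GFP PC12 line, 1500 cells/well in phenol red free DMEM with 5% equine and 5% calf serum. Tebufenozide 100 nM induced expression; compounds titrated; aggregates quantified by cytometry.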
# * marks the source's active call; other numbers are inactive results; u = inconclusive; x = no result shown; [ ] = dose if it differs, or a comment. The entries come from a sample that favours hits as a whole. Unless noted, calls follow the shape of the dose curve; as a rule, active = well fitted curve in the direction sought with a large enough effect; inconclusive = small, poorly fitted or top-dose-only effect, or another doubt; inactive = no such curve, though single readings can be large; an effect the other way counts as inactive or inconclusive.
SMILES,HTT cytoprotect,PNC inhibitor,HTT aggregate
Cn1nc(C(=O)Nc2cccnc2)c2ccccc2c1=O,-14%[0.074 µM],-4,2%
O=C(CSc1ccc(Cl)cc1)N1CCC(c2nc3ccccc3s2)CC1,-27%,-5,u
Cc1ccccc1C(=O)NNC(=O)C1CCCN(c2ncccn2)C1 (configuration not stated),23%,6,9%
Cc1ccc(NC(=O)CC2S/C(=N/N=C/C=C/c3ccccc3)NC2=O)cc1Cl (configuration not stated),2%[10 µM],u,-19%
Cc1nnc(NC(=O)CSc2nnc(Cc3cccn3C)n2C)s1,-6%,-95*,-16%
O=C1C(Cl)=C(N2CCOCC2)C(=O)N1c1ccccc1Cl,-7%,28,24%
CCc1cc(C(=O)Nc2ccccc2)cs1,3%,16,-5%
CSc1nc(C)c(C(=O)Nc2ccccc2)c(C)c1C#N,13%[10 µM],3,-31%
Cc1ccc2nc(-c3ccc(O)cc3)c(Nc3ccc4c(c3)OCCO4)n2c1,7%,-5,u
COc1cc(/C=C/C(=O)OCC(=O)N2CCN(S(=O)(=O)c3ccc(C)cc3C)CC2)ccc1O,2%[10 µM],96,9%
O=C(CCl)N1N=C(c2ccco2)CC1c1cccs1 (configuration not stated),37%[10 µM],5,11µM*
O=C(c1ccc(Cn2cc(Cl)cn2)o1)N1CCN(Cc2ccc3c(c2)OCO3)CC1,-39%,-107*,u
COc1ccc(C(=O)NC(NC(=S)Nc2ccc(S(N)(=O)=O)cc2)C(Cl)(Cl)Cl)cc1 (configuration not stated),-17%,-11,16%
CN(C)S(=O)(=O)c1ccc(C(=O)OCc2ccc(C#N)cc2)cc1,-2%,u,13%
CCOc1ccc(N=C2NC(=O)S/C2=C\c2ccc(N(C)C)cc2)cc1,-88%,-12,22µM*
CCOC(=O)N1CCC(NC(=O)c2cc(S(=O)(=O)N3CCCCC3)ccc2F)CC1,-3%,x,7%
Cc1ccc(S(=O)(=O)NC2=NCN(C3CCN(Cc4ccccc4)CC3)CN2)cc1,6%,-9,-7%
Cc1ccc(C(=O)c2c[nH]cc2-c2ccccc2)cc1,18%[10 µM],19,-15%
O=C(Cc1ccccc1[N+](=O)[O-])N1CCN(c2ccccc2F)CC1,30%[10 µM],-18,32%
O=C(CNC(=O)c1ccc2c(c1)OCCO2)N/N=C/c1ccc(O)cc1O,16%[10 µM],-5,-26%
CCOCC(O)CNC(=O)c1ccc(OC2CCN(C(=O)c3cccnc3)CC2)cc1 (configuration not stated),16%[10 µM],x,-2%[9.22 µM]
CCOC(=O)c1sc2nc(C)nc(SCC(=O)N(CC)C3CCS(=O)(=O)C3)c2c1C (configuration not stated),4%,x,-12%
CC(C)Oc1cccc(C(=O)Nc2ccccc2N2CCOCC2)c1,-11%[10 µM],5,25%
COc1ccc(CC2(CO)CCN(C/C=C/c3ccccc3OC)CC2)cc1,27%[10 µM],x,-27%[9.22 µM]
c1ccc(-n2ncc3c(NCc4ccco4)ncnc32)cc1,-21%,31,11%
SMILES,HTT cytoprotect,PNC inhibitor,HTT aggregate
c1ccc(-c2ccccc2OCCCN2CCCCCC2)cc1,x,x,-10%
Clc1ccc(C2[C@H]3CN(CC4CCCCC4)[C@H](c4ccccc4)C34CC2(c2ccccc2)C4)cn1 (some centres not stated),-15%,x,-1%[9.22 µM]
CCC(C)(C)NC(=O)C(c1ccc(OC)cc1)N(CCOC)C(=O)CCC(=O)Nc1nccs1 (configuration not stated),-18%[10 µM],x,2%[9.22 µM]
CCOc1oc(-c2ccc(OC)cc2)nc1C(F)(F)F,4%,u,1%[1.84 µM]
COc1c2c(nc3occc13)C(CC=C(C)C)(OC)C(O)CC2 (configuration not stated),24%[10 µM],-100*,4%
COC(=O)c1ccc(Cl)c(S(=O)(=O)N2CCCC2)c1,x,x,5%
COc1ccc(N/N=C(/C(N)=O)C2=NC(C)(C)Cc3ccccc32)cc1,-8%[10 µM],119,10µM*
COc1cc(NC(=O)CCC2CCCC2)cc(-n2cnnn2)c1,x,u,-21%
COC(=O)c1ccccc1NC(=O)CSc1nc(O)cc(=O)n1C1CCCC1,-2%,-89*,9%
COc1ccc(CN(C)c2ncnc(N)n2)cc1,13%,2,-5%
Cc1ccnc(NS(=O)(=O)c2ccc(NC(=O)c3ccc(Br)o3)cc2)n1,-38%,x,-11%[9.22 µM]
COc1ccccc1NC(=O)CN1C(=O)C(C)SC(C)C1=O (configuration not stated),-6%[10 µM],-99*,-4%
COc1ccc(CC2CCOC2=O)cc1 (configuration not stated),-12%,-127*,10%
N#Cc1cc2c(nc1SCC(=O)Nc1sc3c(c1C#N)CCC3)CCCCC2,-13%[0.074 µM],u,9%
CC(C)NC(=O)Cn1nnc(-c2ccc(Cl)cc2)n1,-17%[10 µM],30,13µM*
Cc1ccc(-c2cnc3cc(C)nn3c2)cc1,-26%[10 µM],x,-2%
O=C(NC1CCCCCC1)c1ccccc1-c1ccccc1,-5%[10 µM],-6,-4%
CCCNc1nc2c(c(=O)n(C)c(=O)n2C)n1Cc1ccc(F)cc1,-3%[10 µM],16,u
N#Cc1c(-c2ccc(Br)cc2)cc(-c2cccnc2)nc1N,-13%[10 µM],-11,-8%
CN(C)S(=O)(=O)Oc1cccc(C(=O)Nc2ccc(Cl)c(Cl)c2)c1,-46%,33,13µM*
Cc1csc(NC(=O)C2CCN(S(=O)(=O)c3ccc4c(c3)oc(=O)n4C)CC2)n1,-10%,-6,-14%
O=c1c2ccccc2n2c(-c3ccc(F)cc3)nnc2n1Cc1ccccc1,x,-102*,7%
CCN1C(=O)/C(=C\N2CCCCCC2)SC1=S,-7%,14,-21%
COc1ccc(-n2c(C)c([N+](=O)[O-])c3ccc(O)c(CN4CCCCC4)c32)cc1,-7%,4,10µM*
COc1ccccc1-c1ccc(SCc2cccc(C)c2)nn1,u,x,22µM*
SMILES,HTT cytoprotect,PNC inhibitor,HTT aggregate
COc1ccc(C2C(C(=O)c3ccccc3)N3c4ccccc4C=CC3C2[N+](=O)[O-])cc1 (configuration not stated),-70%,x,18µM*
N#CC(c1cccc(Cl)c1)c1ccc2c(C(F)(F)F)cc(C(F)(F)F)nc2n1 (configuration not stated),-98%,47,0.89µM*
O=C(NN1CCN(Cc2ccccc2Cl)CC1)c1ccc(Cl)cc1,32%[10 µM],44,-2%
C/C(=C\C(=O)c1ccc(F)cc1)Nc1ccc(N2CCOCC2)cc1,-12%[0.074 µM],-12,2%
Nc1nc(CN2CCN(Cc3ccc4c(c3)OCO4)CC2)nc(Nc2ccccc2)n1,19%[10 µM],-129*,3%
C/C(CC(C)(C)C1CCCCC1)=N\NC(N)=S,-97%,10,-18%[9.22 µM]
Cc1cc2ccccc2n1CCNC(=O)c1ccc(S(=O)(=O)N2CCOCC2)cc1,-10%,u,u
CC(C)CC1NC(=O)N(CC(=O)Nc2ccc3c(c2)CCC3)C1=O (configuration not stated),19%[10 µM],x,17%
